The text below walks through data of PubChem BioAssay AID1259349 (Broad Institute, 2017).

Screen size: about 17,000 compounds; about 1,100 (6.5%) were called active. What follows is part of a selection rich in actives, with near analogues and random picks from the rest. A number with no mark means an inactive call.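 Rule for the calls: active = z-score of -3 or lower, meaning strong loss of probe binding signal; inactive = the rest.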

The target in the experiment is Insulin-degrading enzyme (Homo sapiens) (UniProt P14735). The experiment is described as follows: displacers of FL-6b probe from IDE – biochemical, fluorescence anisotropy, probe displacement, primary screen (AID 1259349).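 Note: His-tagged human IDE residues 42-1019 made in E. coli with 30 nM FL-6b probe.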 The following applies: purified IDE, FL-6b probe fluorescence polarization; at 20 µM; stronger effect = lower value. For orientation: Fluorescence polarisation rises when a labelled molecule tumbles more slowly, as on binding a larger partner.
Chain of Insulin-degrading enzyme (Homo sapiens) (P14735 42-1019 limits assumed): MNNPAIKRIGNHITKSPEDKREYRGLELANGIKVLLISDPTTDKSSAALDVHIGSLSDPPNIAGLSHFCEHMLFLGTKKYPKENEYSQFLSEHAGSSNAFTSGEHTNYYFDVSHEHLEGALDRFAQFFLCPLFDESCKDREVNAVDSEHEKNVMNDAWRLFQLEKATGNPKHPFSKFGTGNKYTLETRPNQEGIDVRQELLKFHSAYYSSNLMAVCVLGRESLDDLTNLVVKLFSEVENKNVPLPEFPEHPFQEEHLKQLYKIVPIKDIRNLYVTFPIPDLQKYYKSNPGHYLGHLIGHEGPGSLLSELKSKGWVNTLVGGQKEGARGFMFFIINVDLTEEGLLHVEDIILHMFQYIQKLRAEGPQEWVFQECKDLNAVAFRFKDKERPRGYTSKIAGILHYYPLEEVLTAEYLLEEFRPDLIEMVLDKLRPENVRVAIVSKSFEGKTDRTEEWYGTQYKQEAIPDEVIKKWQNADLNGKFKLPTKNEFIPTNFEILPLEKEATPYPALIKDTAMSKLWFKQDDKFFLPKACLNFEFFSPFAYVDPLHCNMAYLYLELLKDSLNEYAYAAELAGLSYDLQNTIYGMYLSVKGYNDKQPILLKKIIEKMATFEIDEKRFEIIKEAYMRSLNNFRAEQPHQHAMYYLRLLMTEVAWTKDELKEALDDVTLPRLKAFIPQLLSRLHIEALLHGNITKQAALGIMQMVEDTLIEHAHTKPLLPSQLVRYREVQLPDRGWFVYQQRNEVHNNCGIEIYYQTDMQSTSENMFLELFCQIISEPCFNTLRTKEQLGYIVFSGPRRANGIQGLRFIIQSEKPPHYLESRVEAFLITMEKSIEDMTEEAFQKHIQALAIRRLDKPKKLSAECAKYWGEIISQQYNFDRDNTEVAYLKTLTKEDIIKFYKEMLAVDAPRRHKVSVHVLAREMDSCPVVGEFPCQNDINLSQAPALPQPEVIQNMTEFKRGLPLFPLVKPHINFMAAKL
For `COCC(=O)N1CCCCN2[C@H](C1)[C@@H](c1ccc(-c3ccccc3)cc1)[C@@H]2CO`, the z-score is 1.64.
As to `O=C(CC1CC1)N1CC(=O)N2[C@H](CO)[C@H](c3ccc(C#Cc4ccc(F)cc4)cc3)[C@@H]2C1`, the z-score was 3.38.
With `CCc1sc(N2[C@@H](C#N)[C@@H](c3ccccc3-c3ccccc3)[C@@H]2CO)nc1C` the figure was 1.04; with `O=C(C1CCOCC1)N1CC(=O)N2[C@H](CO)[C@H](c3ccc(C#Cc4cccc(F)c4)cc3)[C@H]2C1`, -19.3 (active); with `Cc1cccc(-c2ccc([C@H]3[C@H](CO)N4CCCCN(S(=O)(=O)c5cn(C)cn5)C[C@@H]34)cc2)c1`, -4.09 (active).
Consider `Cc1cccc(-c2ccc([C@@H]3[C@H]4CN(C(=O)c5ccccc5)CC(=O)N4[C@H]3CO)cc2)c1`, for which the z-score is -8.7 (active).
With `COc1ccc2c3c(n(C)c2c1)[C@@H](CO)N(CC1CC1)CC31CCN(C(=O)c2cccc(F)c2)CC1` the figure was 0.882; with `OC[C@@H]1[C@H](c2ccc(Br)cc2)[C@@H]2CN(Cc3ccccn3)CCCCN12`, 0.871.
The same measure for `CC(C)NC(=O)N1CCCCN2[C@@H](CO)[C@@H](c3ccc(C#Cc4ccccc4)cc3)[C@@H]2C1`: -8.05 (active); for `OC[C@@H]1[C@H](c2ccc(C#Cc3ccccc3)cc2)[C@@H]2CN(Cc3cncnc3)CCCCN12`: -3.14 (active).
For the compound `O=S(=O)(Cc1ccccc1)N1CCCCN2[C@@H](CO)[C@H](c3ccc(-c4ccccc4)cc3)[C@@H]2C1`, the z-score was 2.58.
In the case of `COc1ccccc1-c1ccc([C@@H]2[C@@H](CO)N3CCCCN(S(=O)(=O)c4cn(C)cn4)C[C@H]23)cc1`, the z-score was -2.23.
The same measure for `CCC(=O)N1CCCCN2[C@H](C1)[C@@H](c1ccc(/C=C/c3ccccc3)cc1)[C@@H]2CO`: -7.21 (active); for `CC(C)CC#Cc1ccc([C@H]2[C@H]3CN(C(=O)CN4CCOCC4)CC(=O)N3[C@H]2CO)cc1`: 4.32; for `OC[C@H]1[C@@H](c2ccc(-c3ccccc3F)cc2)[C@@H]2CN(Cc3ccncc3)CCCCN12`: -0.42.
With `CCCNC(=O)N1CC2(CN(C(=O)c3cnccn3)C2)c2c([nH]c3cc(OC)ccc23)[C@@H]1CO`, the z-score was -1.28.
In the case of `C[C@@H](O)C#Cc1ccc([C@H]2[C@H](CO)N3CCCCN(C(=O)c4ccc5c(c4)OCO5)C[C@@H]23)cc1`, the z-score is -0.442.
With `N#C[C@@H]1[C@@H](c2ccc(-c3ccccc3F)cc2)[C@@H](CO)N1C(=O)c1ccccn1` the figure was -6.83 (active); with `COCC(=O)N1CCCCN2[C@H](CO)[C@@H](c3ccc(-c4ccc(OC)cc4)cc3)[C@@H]2C1`, -2.67.
Regarding `COc1ccc2c3c([nH]c2c1)[C@@H](CO)N(Cc1cc(F)ccc1F)CC31CN(C(=O)C2CCC2)C1`, the z-score is -1.31.
With `CCCNC(=O)N1[C@H](C#N)[C@@H](c2ccc(C3=CCCC3)cc2)[C@H]1CO` the figure was 0.0932; with `C[C@H]1CN([C@@H](C)CO)C(=O)CCCn2nncc2CO[C@H]1CN(C)S(=O)(=O)c1ccccc1C#N`, -0.585.
In the case of `Cc1ccc(-c2ccc([C@H]3[C@H](CO)N4C(=O)CN(S(=O)(=O)c5cccc(F)c5)C[C@@H]34)cc2)cc1`, the z-score is 1.91.
The same measure for `COCC(=O)N1CC2(C1)CN(Cc1ccccc1F)[C@@H](CO)c1[nH]c3cc(OC)ccc3c12`: -1.64; for `CCCNC(=O)N1[C@H](CNC(=O)c2cccc(F)c2)[C@H](c2ccccc2)[C@@H]1CO`: 1.46; for `CC(C)C#Cc1ccc([C@H]2[C@H](CO)N3CCCCN(C(=O)NC(C)C)C[C@@H]23)cc1`: 0.103.
Consider `Cn1cnc(S(=O)(=O)N2CCCCN3[C@@H](CO)[C@@H](c4ccc(C#CC5CCCC5)cc4)[C@@H]3C2)c1`, for which the z-score is 1.81.
With `CCCC#Cc1ccc([C@H]2[C@H]3CN(Cc4cncnc4)CCCCN3[C@H]2CO)cc1` the figure was 1.82.
In the case of `N#C[C@@H]1[C@@H](c2ccc(-c3ccccc3F)cc2)[C@@H](CO)N1C(=O)C1CC1`, the z-score is -5.9 (active).
On to `C[C@@H]1CN([C@H](C)CO)C(=O)c2cc(NC(=O)Cc3ccccc3)ccc2O[C@@H](C)CCCCO[C@@H]1CN(C)Cc1ccncc1`, for which the z-score is -1.57.
With `COc1ccc(S(=O)(=O)N2CCCCN3[C@@H](CO)[C@@H](c4ccc(C#CCC(C)C)cc4)[C@@H]3C2)cc1` the figure was 4; with `COc1ccccc1C#Cc1ccc([C@@H]2[C@H](CO)N3CCCCN(CCC(F)(F)F)C[C@@H]23)cc1`, -8.07 (active); with `O=C(CN1CCOCC1)N1CCCCN2[C@H](CO)[C@H](c3ccc(-c4ccccc4)cc3)[C@@H]2C1`, -0.341.
With `O=C(c1cccnc1)N1CC(=O)N2[C@H](CO)[C@@H](c3ccc(-c4ccc(F)cc4)cc3)[C@@H]2C1` the figure was -1.03.
Consider `O=C(C1CC1)N1CCCCN2[C@H](CO)[C@H](c3ccc(-c4cccc(F)c4)cc3)[C@H]2C1`, for which the z-score is -6.38 (active).
For `COCC(=O)N1CC(=O)N2[C@H](CO)[C@@H](c3ccc(-c4ccccc4F)cc3)[C@H]2C1`, the z-score is -0.201.
The same measure for `CCCNC(=O)N1CC(=O)N2[C@H](CO)[C@@H](c3ccc(-c4ccc(F)cc4)cc3)[C@H]2C1`: -0.254; for `CCCC#Cc1ccc([C@H]2[C@H]3CN(C(=O)Nc4ccc(F)cc4)CC(=O)N3[C@H]2CO)cc1`: 3.77.
The same measure for `CCN(C[C@H]1[C@H](c2ccc(-c3ccccc3)cc2)[C@H](CO)N1CC1CC1)C(C)=O`: 2.55.
As for `OC[C@@H]1[C@@H](c2ccc(C#CC3(O)CCCC3)cc2)[C@@H]2CN(Cc3cncnc3)CCCCN12`, the z-score was 0.144.
As to `COc1ccccc1NC(=O)N1CC(=O)N2[C@H](CO)[C@@H](c3ccc(C#Cc4ccc(F)cc4)cc3)[C@H]2C1`, the z-score was 3.22.
Turning to `N#C[C@H]1[C@H](c2ccccc2-c2ccc(F)cc2)[C@H](CO)N1C(=O)Cc1ccncc1`, the z-score was 2.04.
For the compound `N#C[C@H]1[C@H](c2ccc(-c3ccccc3)cc2)[C@@H](CO)N1C(=O)Cc1ccccc1`, the z-score is 1.03.
On to `CCCNC(=O)N1CC(=O)N2[C@H](C1)[C@@H](c1ccc(C#Cc3ccccc3)cc1)[C@@H]2CO`, for which the z-score was -4.24 (active).
With `N#C[C@@H]1[C@@H](c2ccccc2)[C@@H](CO)N1C(=O)Cc1ccccc1` the figure was 0.975.
